# Screening results: PubChem BioAssay, National Center for Advancing Translational Sciences (NCATS)
# A549 tox – kills or reduces viability of A549 cells in Nrf2 counter-screen | Potency, µM (highest dose often 46 µM), without a hit: at the top dose activity change, negative = cytotoxicity, most hits filed as inhibitors | 390,000 tested, 0.16% active | A549 ARE-Fluc cells, CellTiter-Fluor viability, 18-24 h; note: potency is the fitted concentration of half-maximal effect; % is set by controls: 0 for no effect and ±100 for the full control effect
#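 Cytotoxicity counterscreen: CellTiter-Fluor fluorescence was measured in A549 ARE_Fluc cells after 18-24 h of compound exposure in a concentration series. The subsequent BugLite luminescent read reports ARE-luciferase activity.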
# Nrf2 inh – blocks Nrf2 signaling. A549 ARE-Fluc reporter, luciferase luminescence, 18-24 h. Potency, µM (top dose mostly 46 µM), for inactives: top-dose activity change, negative = inhibition, actives largely listed as inhibitors. 360,000 tested, 2.1% active. AID 504444; note: potency is the fitted concentration of half-maximal effect; % is set by controls: 0 for no effect and ±100 for the full control effect; nearly all actives have a fitted effect of over 60% in size
#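 Two sequential reads on A549 ARE_Fluc cells exposed to compound for 18-24 h: a CellTiter-Fluor fluorescence read for viability, then a luciferase luminescence read for Nrf2/ARE activity.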
# IDH1 R132H inh – blocks human mutant IDH1 R132H enzyme; 390,000 tested, 0.093% active; Potency, µM (doses to about 76.6 µM), for inactives: at the top dose activity change, negative = inhibition, usual class: inhibitors; AID 602179; IDH1-R132H enzyme, NADPH consumption, diaphorase/resazurin fluorescence; note: potency is the fitted concentration of half-maximal effect; % is set by controls: 0 for no effect and ±100 for the full control effect; nearly all actives have a fitted effect of over 65% in size
# Target sequence (O75874 whole entry R132H, stated change not applied): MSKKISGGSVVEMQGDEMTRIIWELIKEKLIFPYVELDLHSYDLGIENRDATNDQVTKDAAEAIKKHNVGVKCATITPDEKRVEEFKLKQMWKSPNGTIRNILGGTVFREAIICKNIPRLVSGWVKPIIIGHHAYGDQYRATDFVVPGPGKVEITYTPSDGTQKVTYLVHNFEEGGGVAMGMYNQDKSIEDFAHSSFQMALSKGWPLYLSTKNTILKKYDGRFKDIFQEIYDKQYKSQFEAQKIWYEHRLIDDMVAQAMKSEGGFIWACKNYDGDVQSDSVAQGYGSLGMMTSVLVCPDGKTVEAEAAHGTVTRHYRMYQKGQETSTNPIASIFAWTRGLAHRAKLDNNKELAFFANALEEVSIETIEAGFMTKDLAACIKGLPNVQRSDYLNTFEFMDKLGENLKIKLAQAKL
#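 IDH1-R132H (0.5 ug/mL) preincubated 30 min with compound, then NADPH (0.016 mM) and alpha-KG (2 mM) added; 80 min at RT, pH 7.5. Remaining NADPH coupled via diaphorase/resazurin to fluorescence (540/590 nm); concentration-response curves normalized to no-enzyme control.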
# Anesthetic bind – candidate novel general anesthetic via apoferritin binding; P02791; apoferritin/1-aminoanthracene competitive binding, fluorescence; Potency, µM (highest dose often 77.5 µM), for the others: at the highest dose activity change, negative = displacement, hits mostly inhibitors; 350,000 tested, 0.074% active; note: potency is the fitted concentration of half-maximal effect; % is set by controls: 0 for no effect and ±100 for the full control effect; nearly all actives have a fitted effect of over 20% in size
# Target sequence (P02791 2-175 limits assumed): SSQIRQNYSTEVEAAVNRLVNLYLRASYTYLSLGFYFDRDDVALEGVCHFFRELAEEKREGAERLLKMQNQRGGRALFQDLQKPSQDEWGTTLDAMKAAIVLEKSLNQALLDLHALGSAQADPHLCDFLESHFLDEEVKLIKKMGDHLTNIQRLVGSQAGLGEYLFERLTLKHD
#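 In PBS, apoferritin at 10 uM is loaded with 1-AMA from a 50% saturated solution. After 10 min of compound exposure at ambient temperature, reduced 535 nm fluorescence indicates probe displacement.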
# Nrf2 ARE act – Nrf2 pathway activation | AREc32 ARE-luciferase reporter (MCF7-derived line), luminescence, 24 h | Potency, µM (doses to about 46.1 µM), for the others: top-dose activation, actives largely listed as activators | 410,000 tested, 0.31% active; note: potency is the fitted concentration of half-maximal effect; % of control where 0% means no effect; nearly all actives have a fitted effect of over 65% in size
#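 ARE-driven firefly luciferase activity in AREc32 cells measured after a 24 hr compound exposure at 37 deg C, using Steady-Glo reagent and a 30 min room-temperature hold.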
# Giardia killer – kills Giardia lamblia | Giardia lamblia trophozoite viability | activity change, % at 7.66 µM, hits read low | AID 540267 | 340,000 tested, 0.15% active; in the data active = activity change below about -80%; inconclusive = between about -30% and that limit;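 note: parasites exposed to compound for two days anaerobically before the ATP read; % is set by controls: 0 for no effect and ±100 for the full control effect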
#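 ATP-content bioluminescence gauges trophozoite survival. Cells (100/well) receive compound and incubate anaerobically for 48 hrs at 37 deg C; detection reagent follows for 15-30 min at room temperature.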
# * = called active by the depositor; ? = inconclusive; . = no result given; [ ] = remark or other dose. An excerpt weighted towards active compounds, which were near 2.3% of everything screened. Unless noted, calls come from the whole dose curve; as a rule, active = well fitted curve in the direction sought with a large enough effect; inconclusive = small, poorly fitted or top-dose-only effect, or another doubt; inactive = no such curve, though single readings can be large; an effect the other way counts as inactive or inconclusive.
SMILES,A549 tox,Nrf2 inh,IDH1 R132H inh,Anesthetic bind,Nrf2 ARE act,Giardia killer
Cc1ccccc1CN1C(=O)C(O)(CC(=O)c2cccc(Br)c2)c2ccccc21 (configuration not stated),-6.4%,-27.3%,2.6%,?,-0.5%,.
Cc1ccc([N+](=O)[O-])cc1-c1[nH]c(-c2ccc(O)c(O)c2)nc1-c1ccccc1,?,20.6µM*,-8.1%,?,3.5%,-4.3
Cc1ccc(C2CC(c3cccs3)=NN2C(=O)CSC2=NCCS2)cc1 (configuration not stated),-19.5%,16.4µM*,-3.7%,69.9%,11.6%,?
C=CC[C@@H](CC(=O)N(CCO)Cc1ccccc1)C(=O)N[C@@H](COC(=O)[C@@H](CC=C)Cc1ccc(F)cc1)Cc1ccccc1,?,23.1µM*,8.0%,.,-4.7%,-20.6
Cc1ccc(NC(=O)c2oc3ccc(S(=O)(=O)N(C)C4CCCCC4)cc3c2C)c(C)c1,17.3%,.,0.0%,-6.4%,0.1%,.
Cc1ccc(C)c(Nc2nc3nonc3nc2Nc2cccc(C)c2C)c1,?,5.8µM*,9.1%,?,0.8%,.
COc1ccccc1NC(=O)CSCc1cc(=O)c2c(C)cc(C)cc2[nH]1,7.8%,.,23.1%,-15.3%,9.0%,.
COc1ccc(-c2nn(-c3ccccc3)cc2C(=O)N/N=C/c2ccc([N+](=O)[O-])o2)cc1,?,?,-6.0%,0.5%,3.1%[9.22 µM],-86.0*
COc1ccc(C(C(=O)NC2CCCCC2)N(C(=O)CCCC(=O)Nc2ccccn2)c2ccc3c(c2)OCCO3)cc1 (configuration not stated),1.1%,13.0%,-4.5%,-8.2%,-0.2%,-11.0
Cc1ccc(NS(=O)(=O)c2cc3c(cc2Cl)CCC(=O)N3)cc1C,1.3%,-21.5%,.,.,.,.
Cc1cc2c(s1)c1cnn(Cc3ccc(C(F)(F)F)cc3F)c(=O)c1n2C,3.3%,1.1%,.,.,.,.
Cc1ccc(S(=O)(=O)N2CCN(C(=O)CNC(=O)c3ccc(Cl)cc3)CC2)cc1,0.1%,20.6µM*,5.4%,.,0.6%,0.4
COc1ccc(-c2nnc(NC(=O)c3ccc([N+](=O)[O-])o3)o2)c(OC)c1,?,?,9.2%,-8.4%,?,-99.9*
CCN(CC)c1ccc2c(c1)oc(=O)c1c(Cl)cc(=O)oc12,?,16.3%,?,-15.3%,8.91µM*,?
CC(=O)N1CCc2cc(S(=O)(=O)C(C)CC(=O)Nc3ccc(OC(F)(F)F)cc3)ccc21 (configuration not stated),-7.9%,11.6µM*,-3.6%,-8.5%,-0.6%,-8.8
CC(=O)c1ccc(N2CCN(c3ccc(C(F)(F)F)cn3)CC2)cc1,0.2%,9.2µM*,-1.7%,-1.1%,-0.1%,1.0
Cc1ccc(NC(=O)c2ccc(CN3CCc4ccccc4C3)cc2)cc1,-14.4%,?,1.8%,-12.3%,5.5%,9.9
CCc1c(C)nc2nncn2c1NCc1ccccc1,-1.9%,?,-4.6%,-8.1%,0.6%,.
Clc1ccccc1NN=Cc1ccccn1,.,.,10.2%,.,7.08µM*,.
FC(F)(F)c1cccc(N2CCN(c3ccc4nnc(-c5ccccc5)n4n3)CC2)c1,?,16.4µM*,13.8%,-22.0%,-0.5%,3.1
Cc1ccc(C(=O)NCc2ccc(N3CCN(C(=O)OC(C)(C)C)CC3)cc2)cc1,-2.9%,-16.1%,-4.1%,-5.8%,0.5%,-12.1
COc1ccc(OC)c2nc3c(C(=O)NCCN(C)C)cccc3nc12,16.4µM*,5.8µM*,7.9%,.,-0.2%,-9.6
FC(F)(F)c1cc(-c2cccs2)nc(-n2cc(Br)cn2)n1,-6.6%,-28.6%,5.1%,?,3.16µM*,-16.1
COc1ccc([C@H]2C[C@H](O)[C@@H](n3cc(-c4ccc(F)cc4)nn3)CN2Cc2cccs2)cc1,.,.,-0.5%,.,-2.9%,.
Cc1ccc(S(=O)(=O)N2CCN(c3cc4c(cc3[N+](=O)[O-])n(C)c(=O)n4C)CC2)cc1,0.4%,?,8.3%,-9.8%,6.4%,15.0
SMILES,A549 tox,Nrf2 inh,IDH1 R132H inh,Anesthetic bind,Nrf2 ARE act,Giardia killer
Cc1cccc(Cl)c1NC(=O)N1CCN(c2ccnc3cc(Cl)ccc23)CC1,-11.1%,9.2µM*,4.0%,-5.4%,0.4%,3.9
Cc1ccc(/C=C2\SC(=S)N(CC(=O)Nc3cccnc3)C2=O)cc1,1.0%,-13.7%,-5.0%,-5.0%,1.6%,13.1
COc1ccc(Cn2nnnc2CN2CCC(c3nc4ccccc4s3)CC2)cc1,-2.6%,23.1µM*,8.2%,51.6%,-0.6%,-4.8
COC(=O)CCCN1C(=O)c2cccc3cccc(c23)C1=O,1.4%,0.7%,8.4%,-10.4%,12.6µM*,0.7
COc1ccc(-c2nc(C#N)c(N3CCc4ccccc4C3)o2)cc1OC,-5.1%,20.6µM*,-2.0%,6.2%,2.5%,14.3
CS(=O)(=O)c1ccc(C(=O)OCC(=O)Nc2ccc(OC(F)(F)F)cc2)cc1[N+](=O)[O-],7.6%,21.4%,.,.,.,13.5
CCN(c1ccccc1)S(=O)(=O)c1ccc(C(=O)Nc2nnc(CSC)o2)cc1,?,11.6µM*,-5.0%,1.3%,0.5%,9.6
CCOC(=O)C(=O)N1CCN(c2cc3c(cc2[N+](=O)[O-])n(C)c(=O)n3C)CC1,-1.0%,-9.9%,-2.8%,-11.9%,0.1%,-2.9
COc1cnc(-c2ccccn2)nc1NC(C)C,?,14.6µM*,-2.7%,-8.7%,3.3%,8.5
CCN1C(=O)c2ccccc2S(=O)c2ccc(C(=O)N3CCN(c4cccc(C)c4)C(C)C3)cc21 (configuration not stated),-28.5%,16.4µM*,19.1%,?,1.4%,.
C=CC[C@H](CC(=O)N(CCO)Cc1ccccc1)C(=O)NC[C@H](OC(=O)[C@@H](CC=C)Cc1ccc(F)cc1)c1ccccc1,?,18.4µM*,-1.2%,.,-4.7%,-0.5
O=C(Nc1c(Cl)cc([N+](=O)[O-])cc1Cl)c1cc(Cl)ccc1O,?,?,.,.,.,-15.6
CCN(CC)c1nc(SCCOC(=O)Nc2ccccc2)nc(N(CC)CC)n1,?,20.6µM*,4.8%,-1.5%,2.7%,37.1
NNS(=O)(=O)c1ccc(Cc2ncc(C(F)(F)F)cc2Cl)s1,-6.0%,-4.3%,1.2%,-16.0%,0.4%,-6.1
O=C(Nc1ccc2oc(Cc3ccc(Cl)cc3)nc2c1)c1cccnc1,-7.6%,?,-0.6%,?,2.1%,-12.6
CN(CC(=O)Nc1ccc(Br)cc1)S(=O)(=O)c1cccc2nsnc12,0.3%,?,21.5%,-0.3%,0.9%,.
O=C1CCN(CCc2ccccc2)CCN1C(CSc1ccc(Br)cc1)Cc1ccccc1 (configuration not stated),?,?,.,31.5%,.,3.1
CC(=O)c1c(C)[nH]c(C(=O)OCc2nnc(-c3ccccc3)o2)c1C,-14.6%,20.6µM*,-1.5%,-13.5%,3.1%,-11.7
N#C/C(=C/c1ccc(N2CCCCC2)cc1)c1cccc(F)c1,-6.0%,?,7.4%,-3.5%,4.9%,-17.4
